From PubChem BioAssay (NCATS)
The source made the active and inactive calls. A call without a number means that no potency is given here. Calls come from the whole dose curve; as a rule, active = well fitted inhibition curve with a large enough effect; inconclusive = small, poorly fitted or top-dose-only effect; inactive = flat fitted curve, though single readings scatter.

test system: Nanoluciferase (engineered Oplophorus gracilirostris luciferase); experiment: Primary Nanoluciferase (NLuc) qHTS assay for identification of artifact compounds. (AID 1845222); details: NLuc-conditioned medium, Nano-Glo luminescence, 5 min; series mostly up to 54.1 µM;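 note: NLuc secreted into diluted conditioned medium of S16 cells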
Procedure, shortened: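 NLuc from S16 cell medium (1:55) plus test compounds, 15 min, room temperature. Luminescence after Nano-Glo (1:100) addition, 5 min.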

Structure (SMILES) | Potency
CN(CCCOc1ccc(Cc2ccccc2)cc1)CCC(=O)O | inactive
Cc1onc(-c2c(F)cccc2Cl)c1C(=O)N[C@@H]1C(=O)N2[C@@H]1SC(C)(C)[C@@H]2C(=O)O | inactive
CCCCN(CC)c1nc(C)nc2c1c(C)cn2-c1c(C)cc(C)cc1C | inactive
O=C(O)CC1CC(c2ccccc2)=NO1 (configuration not stated) | inactive
CC(=O)O[C@H]1C[C@@]2(C)[C@@H](C[C@@H](O)[C@H]3[C@@]4(C)CC[C@@H](O)[C@@H](C)[C@@H]4CC[C@@]32C)/C1=C(\CCC=C(C)C)C(=O)O | inactive
CCNc1nc2c(ncn2[C@H]2C[C@H](O)[C@@H](CO)O2)c(=O)[nH]1 | inactive
NS(=O)(=O)c1ccc(-n2nc(C(F)(F)F)cc2-c2ccc(Cl)cc2)cc1 | inactive
